According to PubChem BioAssay:
Values without a mark were called inactive. Calls of active or inactive are those of the source. Unless noted, no stated cut-off is given here; in the data, active means inhibition above about 33%; inactive means the rest.

Experiments:
[1] = StAR promoter reporter inhibitors, counter-screen for LRH-1 inverse agonist project, cell-based, luminescence, high throughput (AID 651611; in the data active means inhibition above about 28%); settings: StAR promoter luciferase reporter counterscreen, at 3.6 µM, stronger effect = higher value
[2] = molecular target: Nuclear receptor subfamily 5 group A member 2 (Homo sapiens) (UniProt O00482); experiment: LRH-1 (NR5A2) inverse agonists, retest, confirmation, cell-based, luminescence (AID 651613; in the data active means inhibition above about 42%;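 further: HEK293T cells co-transfected with LRH-1 and StAR promoter luciferase reporter; 0% = vehicle wells and 100% = parental cells lacking receptor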); settings: cell-based LRH-1 luciferase reporter, inverse agonism; at 3.6 µM; stronger effect = higher value
Chain of Nuclear receptor subfamily 5 group A member 2 (Homo sapiens) (O00482 whole entry, looked up): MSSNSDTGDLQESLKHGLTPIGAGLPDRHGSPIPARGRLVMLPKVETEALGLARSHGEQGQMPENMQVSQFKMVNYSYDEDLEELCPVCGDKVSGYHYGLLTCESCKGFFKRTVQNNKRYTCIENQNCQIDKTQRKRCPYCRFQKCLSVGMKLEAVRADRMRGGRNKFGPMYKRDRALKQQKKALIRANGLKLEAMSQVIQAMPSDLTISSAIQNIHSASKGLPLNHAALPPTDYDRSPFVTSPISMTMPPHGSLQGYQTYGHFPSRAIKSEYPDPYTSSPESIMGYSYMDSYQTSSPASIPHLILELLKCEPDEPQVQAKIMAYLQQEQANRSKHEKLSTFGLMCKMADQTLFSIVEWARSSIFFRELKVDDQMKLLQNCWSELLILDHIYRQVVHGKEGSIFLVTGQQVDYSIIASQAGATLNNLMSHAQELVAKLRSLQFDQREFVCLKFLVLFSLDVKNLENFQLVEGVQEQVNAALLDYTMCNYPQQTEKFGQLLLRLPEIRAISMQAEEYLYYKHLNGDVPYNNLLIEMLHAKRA

[3] = molecular target: Steroidogenic factor 1 (Homo sapiens) (UniProt Q13285); experiment: SF1 (NR5A1) inverse agonists, counter-screen for LRH-1 inverse agonist project, cell-based, luminescence, high throughput (AID 651614; in the data active means inhibition above about 44%;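 further: cells cotransfected with StAR promoter reporter and SF1 expression vector; 0% = vehicle on cells with receptor and 100% = vehicle on cells lacking receptor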); settings: cell-based SF1 luciferase reporter, at 3.6 µM, stronger effect = higher value
Chain of Steroidogenic factor 1 (Homo sapiens) (Q13285 whole entry, looked up, the tested form may be a part): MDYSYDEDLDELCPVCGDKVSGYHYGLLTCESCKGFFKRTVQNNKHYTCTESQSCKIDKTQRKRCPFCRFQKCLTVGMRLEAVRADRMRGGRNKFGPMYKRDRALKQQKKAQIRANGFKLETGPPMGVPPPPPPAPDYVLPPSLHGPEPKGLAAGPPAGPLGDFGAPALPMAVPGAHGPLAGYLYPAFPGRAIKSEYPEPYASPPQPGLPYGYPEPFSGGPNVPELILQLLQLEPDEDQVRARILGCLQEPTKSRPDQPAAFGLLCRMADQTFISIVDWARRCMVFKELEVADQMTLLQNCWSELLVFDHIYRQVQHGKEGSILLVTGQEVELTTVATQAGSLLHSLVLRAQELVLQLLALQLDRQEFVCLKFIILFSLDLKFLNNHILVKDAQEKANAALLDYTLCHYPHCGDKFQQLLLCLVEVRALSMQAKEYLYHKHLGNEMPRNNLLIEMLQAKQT

[4] = VP16 transactivation reporter inhibitors, counter-screen for LRH-1 inverse agonist project, cell-based, luminescence, high throughput (AID 651615); settings: Gal4-VP16 luciferase reporter cells, at 3.6 µM, stronger effect = higher value

Row | SMILES | inhibition [1] | inhibition [2] | inhibition [3] | inhibition [4]
1 | Cc1ccc(C)c(NC(=O)CSc2nc3[nH]ncc3c(=O)[nH]2)c1 | 6.04% | 58.1% (active) | 56% (active) | 7.57%
2 | COc1ccc(NC(=O)CSC2=NCCN2)cc1 | -2.78% | 31.3% | 15.1% | -3.5%
3 | CN(C)c1ccc(CNc2ncnc3sccc23)cc1 | 2.38% | 71% (active) | 47.9% (active) | 42.5% (active)
4 | CS(=O)(=O)N1CCN(c2ccccc2NC(=O)c2cc3ccccc3o2)CC1 | 26.4% | 47.5% (active) | 33.7% | -6.66%
5 | CC1CCCN(c2cc(N(C)CCO)c([N+](=O)[O-])c3nonc23)C1 (configuration not stated) | 14.3% | 56.2% (active) | 43.2% (active) | 14.8%
6 | Cc1ccccc1C(=O)NC1CCN(CC(=O)Nc2ccc(Br)cc2)CC1 | 5.55% | 59.1% (active) | 53.4% (active) | 15.4%
7 | CCc1cc(=O)oc2c(C)c(OCC(=O)NCCCN3CCCC3=O)ccc12 | 8.43% | 52.1% (active) | 48.4% (active) | -11.3%
8 | Cc1ccccc1-c1nnc(SCC(=O)Nc2cccc(C)c2C)o1 | -7.62% | 24.8% | 26.9% | -3.77%
9 | CC(C)(C)C(=O)N1CCN(c2ccc(NC(=O)c3ccc([N+](=O)[O-])o3)cc2)CC1 | 11.1% | 59.7% (active) | 68.6% (active) | -12.6%
10 | COc1ccc(-c2nnnn2-c2ccccc2OC)cc1 | 8.71% | 53.8% (active) | 54.3% (active) | 0.37%
11 | N#Cc1ccccc1NC(=O)c1ccccc1OCC(=O)Nc1ccc2c(c1)oc1ccccc12 | 13.3% | 33.9% | 23.9% | 4.76%
12 | N#Cc1c2c(c(NCCOCCO)n3c1nc1ccccc13)CCCC2 | 4.14% | 40.5% | 31.7% | -0.15%
13 | O=C(NCCN1CCOCC1)c1ccc2c(c1)N(Cc1ccccc1F)C(=O)CS2 | 11.1% | 42.4% (active) | 36.2% | -9.87%
14 | CC(=O)NC12CC3CC(C1)CC(C(=O)Nc1nc4ccc(S(C)(=O)=O)cc4s1)(C3)C2 | 11.2% | 50.8% (active) | 45.2% (active) | -1.09%
15 | Cc1nnsc1C(=O)NC1CCCc2c1cnn2-c1ccc(F)cc1F (configuration not stated) | 19.6% | 59.4% (active) | 55.4% (active) | 55.9% (active)
16 | COC(=O)c1ccc([C@H](NC(=O)c2ccco2)[C@]2(C)C[C@H]2C2CCCCC2)cc1 | 4.8% | 30.3% | 21.1% | 2.54%
17 | COc1ccc(CCNC(=O)COC(=O)C23CC4CC(CC(C4)C2)C3)cc1 | 17.5% | 57% (active) | 48.7% (active) | 1.82%
18 | COC(=O)c1ccc(NC(=O)CSc2ccc(-c3ccccn3)nn2)cc1 | -13.3% | 52.9% (active) | 41.7% | -18%
19 | CC(=O)ON=C1C=CC(=C(C#N)c2ccccc2)C=C1 | 50.8% (active) | 79% (active) | 79.4% (active) | 20.2%
20 | C=CCNc1sc(C(=O)c2ccccc2)c(N)c1C#N | 13.8% | 43.6% (active) | 47.7% (active) | 6.37%
21 | COc1ccc(S(=O)(=O)Nc2ccc3c(c2)n(C)c(=O)n3C)cc1F | 19.6% | 46.2% (active) | 52.1% (active) | 7.89%
22 | O=C(c1ccco1)N1CCN(C(=O)c2ccc(COc3ccc(Cl)cc3Cl)o2)CC1 | 5.02% | 49% (active) | 46.2% (active) | -11.1%
23 | O=C(Cn1ncc2c([nH]c3ccccc32)c1=O)Nc1ccc(CN2CCCCC2)cc1 | 5.26% | 60.9% (active) | 62.4% (active) | -4.27%
24 | CCCc1cc(=O)oc2cc(OCC(=O)N3CCN(C(=O)C4COc5ccccc5O4)CC3)ccc12 (configuration not stated) | 8.6% | 63.4% (active) | 55.5% (active) | 3.04%
25 | CCOC(=O)N1CCN(C(=O)CSc2nc3c([nH]c4ccccc43)c(=O)n2CC)CC1 | 36.3% (active) | 63.7% (active) | 55.8% (active) | -25.2%
26 | CCOc1cc(/C=N/n2nnnc2N)ccc1OCc1c(C)no[n+]1[O-] | 12.5% | 53.2% (active) | 56.4% (active) | -7.92%
27 | O=C1c2cc(F)ccc2-n2c1nc1ccccc1c2=O | 50.5% (active) | 72.4% (active) | 73.9% (active) | 67.9% (active)

Row | SMILES | inhibition [1] | inhibition [2] | inhibition [3] | inhibition [4]
28 | O=C(NCCCc1ccccc1)c1cc([N+](=O)[O-])ccc1Cl | 23.3% | 71% (active) | 67.5% (active) | -15.8%
29 | COc1ccc(-c2oc(=O)c3cc(OC)c(OC)cc3c2C#CCCO)cc1 | 33.4% (active) | 28.7% | 29.1% | -1.67%
30 | O=C(C(Cl)c1ccccc1)N1CCCC1 (configuration not stated) | 7.29% | 51.5% (active) | 44.9% (active) | -16.8%
31 | CCOc1ccc(Br)cc1/C(C)=N\NC1=NCCN1 | 1.83% | 36.8% | 36.7% | 33.2% (active)
32 | COC(=O)c1ccc(CNC(=O)COC(=O)c2cc(Cl)nc(Cl)c2)cc1 | 11.2% | 52.4% (active) | 37.1% | 11.2%
33 | O=C(COC(=O)c1cccc(O)c1)Nc1ccc(N2CCOCC2)cc1 | 13.6% | 54.3% (active) | 54.6% (active) | -6.64%
34 | CCOc1ccc2c(c1)sc(N)[n+]2Cc1cc(C)cc2cccnc12 | 30.7% (active) | 56.2% (active) | 32.1% | 39.5% (active)
35 | Cc1onc(-c2c(F)cccc2Cl)c1C(=O)O/N=C(\N)c1ccc([N+](=O)[O-])o1 | 11.6% | 70.9% (active) | 60.4% (active) | -7.18%
36 | Cc1ccc(C(=O)Nc2sc3c(c2C(=O)O)CCCCC3)o1 | 12.2% | 34.3% | 69.9% (active) | 45.4% (active)
37 | CCOCc1c(C(=O)Nc2ccccc2N2CCN(C)CC2)oc2ccccc12 | 13.5% | 70.5% (active) | 73% (active) | 8.89%
38 | CCOc1ccc(CCNC(=O)COC(=O)c2c(C)nn(-c3ccccc3)c2C)cc1OCC | 3.09% | 41.6% (active) | 28.1% | 2.25%
39 | C[C@H](CO)N1C[C@H](C)[C@H](CN(C)Cc2ccncc2)Oc2cc(-c3ccccc3F)ccc2S1(=O)=O | 12.8% | 64.6% (active) | 64.6% (active) | 11.1%
40 | O=C(Cn1nnc2ccccc2c1=O)Nc1ccc2c(c1)CCC2 | -34.8% | 20.8% | 25.6% | 0.93%
41 | CC1CC(=Cc2ccc(N)cc2)C(=O)O1 (configuration not stated) | -13.5% | 41.8% (active) | 47.7% (active) | -23.5%
42 | COc1cc(/C=N/n2nnnc2N)ccc1OCc1c(C)no[n+]1[O-] | 9.05% | 54.4% (active) | 42.6% | 10.5%
43 | O=S(=O)(c1ccc(-c2csc(Nc3ccc(F)cc3)n2)cc1)N1CCCC1 | 15.5% | 66.7% (active) | 56.4% (active) | 35.4% (active)
44 | CCCCCc1ccc(OCCCC[n+]2ccc(C)cc2)c(CCCCC)c1 | 21.4% | 42.3% (active) | 45.7% (active) | 45.6% (active)
45 | Cc1ccc(-n2nc(C)c(NC(=O)CCl)c2C)cc1C | 57.9% (active) | 66.8% (active) | 66.8% (active) | -60.3%
46 | CC(Nc1ncnc2ccccc12)c1ccccc1 (configuration not stated) | 20.9% | 60.2% (active) | 67.9% (active) | 53.7% (active)
47 | CCOC(=O)C1CCCN(S(=O)(=O)c2ccc(S(=O)(=O)N(CC)CC)cc2)C1 (configuration not stated) | 18.1% | 60.3% (active) | 54.5% (active) | 49.5% (active)
48 | O=C(Sc1cccc2cccnc12)c1ccccc1Br | 86.8% (active) | 92.1% (active) | 85.5% (active) | 88% (active)
49 | CCC(=O)N1CCN(c2cc(NCC3CCCO3)c(F)cc2[N+](=O)[O-])CC1 (configuration not stated) | 9.58% | 43.8% (active) | 50.7% (active) | 0.55%
50 | CC(=O)Nc1cc(-c2cccc(NS(C)(=O)=O)c2)cn2c(-c3ccccc3)cnc12 | 28% (active) | 40.4% | 34.3% | -8.63%
51 | CC(=O)N1CCN(c2ccccc2NC(=O)c2cc3ccccc3o2)CC1 | 9.44% | 43.5% (active) | 37.7% | 2.75%
52 | CCOc1cc(/C=N/Nc2nnc(C)n2N)ccc1O | -6% | 18.2% | 22.2% | 2.17%
53 | CC1=C(n2nnc([N+](=O)[O-])n2)C(c2cccnc2)C(C#N)=C(N)O1 (configuration not stated) | 6.01% | 17.6% | 21.5% | -0.44%
